Assay outcomes as filed in PubChem.
Rows were chosen to be rich in hits. Some 7.3% of all compounds tested hit in one or more screens of this group.
FLuc modulator: firefly luciferase modulation, counter-screen for miR-21 project; purified FLuc, Km substrates, luminescence inhibition; Potency, µM (series often up to 57.5 µM), without a hit: at the top dose activity change, negative = inhibition, usual class: inhibitors; 6.9% of 360,000 active; AID 588342;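 note: plate controls were vehicle for no effect and reference inhibitor for full effect; nearly all actives have a fitted effect of over 55% in size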
Target sequence (P08659 whole entry, looked up): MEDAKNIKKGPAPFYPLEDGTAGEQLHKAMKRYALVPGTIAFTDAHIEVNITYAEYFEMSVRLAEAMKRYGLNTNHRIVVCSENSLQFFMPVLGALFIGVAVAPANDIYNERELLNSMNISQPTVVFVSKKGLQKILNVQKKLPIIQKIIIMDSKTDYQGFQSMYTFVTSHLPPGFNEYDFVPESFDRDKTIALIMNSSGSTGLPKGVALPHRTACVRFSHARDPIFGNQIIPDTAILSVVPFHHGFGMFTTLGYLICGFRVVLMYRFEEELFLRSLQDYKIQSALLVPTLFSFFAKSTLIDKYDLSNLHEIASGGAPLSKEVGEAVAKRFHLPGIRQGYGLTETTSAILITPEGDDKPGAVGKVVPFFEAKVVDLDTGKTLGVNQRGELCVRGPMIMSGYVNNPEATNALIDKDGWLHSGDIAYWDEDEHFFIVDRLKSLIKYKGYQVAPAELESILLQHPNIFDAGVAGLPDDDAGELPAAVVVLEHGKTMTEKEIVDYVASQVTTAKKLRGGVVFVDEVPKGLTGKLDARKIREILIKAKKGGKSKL
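Purified P. pyralis luciferase, 10 nM final, with Km-level 10 uM D-luciferin and 10 uM ATP in 50 mM Tris acetate pH 7.5, 10 mM Mg acetate, 0.01% Tween-20, 0.05% BSA; 6-point qHTS titration about 60 µM downward; luminescence read.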
Rab9 prom act: activators of Rab9 promoter; Huh7 Rab9 promoter-luciferase reporter, luminescence, 24 h; Potency, µM (titrated, usually from 9.22 µM), for the others: at the highest dose activation, negative = inhibition, usual class: activators; 2.8% of 320,000 active; AID 485297; note: % of control where 0% means no effect; nearly all actives have a fitted effect of over 60% in size
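Cell-based reporter: Huh7 stable for Rab9 promoter-driven luciferase, plated in reduced-serum medium with 10% FBS at 1500 cells/well, compound-treated 24 h at 37 °C, luminescence read after 10 min reagent.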
ELG1 genotox: genotoxicity induction in ELG1-luciferase HEK293T cells. Potency, µM (titrated, usually from 46 µM), without a hit: top-dose activity change, positive = activation, hits mostly activators. 1.3% of 330,000 active. HEK293T ELG1-luciferase reporter, luminescence, 16 h; note: % of control where 0% means no effect; nearly all actives have a fitted effect of over 60% in size
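Genotoxic stress is detected as increased luminescence from luciferase-tagged ELG1 in HEK293T cells, measured with ONE-Glo after a 16 hr treatment at 37 °C.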
Luc counter: blocks Kinase-Glo luciferase, a counter-screen artifact; Q27757; Kinase-Glo luciferase, ATP luminescence, 8 min; Potency, µM (highest dose often 38.3 µM), without a hit: top-dose activity change, negative = inhibition, usual class: inhibitors; 0.28% of 200,000 active; AID 1379; note: % is set by controls: 0 for no effect and ±100 for the full control effect; nearly all actives have a fitted effect of over 60% in size
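Luminescence was the read-out, taken after 8-minute incubation at ambient temperature. Luciferase turned over luciferin with 10 uM ATP in imidazole pH 7.2 buffer containing KCl, MgCl2, Tween 20 and BSA.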
NPC1 prom act: NPC1 promoter activation | Huh7 NPC1 promoter luciferase reporter, 24 h | Potency, µM (highest dose often 9.22 µM), inactives show top-dose activation, actives largely listed as activators | 2.4% of 320,000 active; note: % of control where 0% means no effect; nearly all actives have a fitted effect of over 60% in size
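Huh7 reporter cells (NPC1 promoter driving luciferase) are dosed with compound for 24 h at 37 °C, 5% CO2; luciferase detection reagent is then added and luminescence measured after 10 min at ambient temperature.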
SMN2 splice up: SMN2 splice variant enhancement; HEK293 SMN2-luciferase splicing reporter, luminescence, 30-36 h; Potency, µM (top dose mostly 46.1 µM), inactives show at the highest dose activity change, positive = activation, actives largely listed as activators; 2.8% of 210,000 active; AID 1458; note: % of control where 0% means no effect; nearly all actives have a fitted effect of over 55% in size
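HEK293 cells carry an SMN2 minigene-luciferase reporter in which exon 7 inclusion puts luciferase in frame. Cells were seeded at 2000 cells/well, attached for 10-12 hours, then exposed to compounds for 30-36 hours at 37C before ONE-Glo luminescence.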
The depositor's hits bear a star; [ ] = remark or other dose. Calls come from the whole dose curve; as a rule, active = well fitted curve in the direction sought with a large enough effect; inconclusive = small, poorly fitted or top-dose-only effect, or another doubt; inactive = no such curve, though single readings can be large; an effect the other way counts as inactive or inconclusive. Potency is the fitted concentration of half-maximal effect.

For CC(C)(C)C(=O)NC(=S)NCCc1ccccc1 the results were FLuc modulator 17µM*, Rab9 prom act inconclusive, ELG1 genotox 12%, Luc counter -1%, NPC1 prom act inconclusive and SMN2 splice up 14%.
O=C(COC(=O)c1cnccn1)c1ccc(-c2ccccc2)cc1 was read as FLuc modulator inconclusive, Rab9 prom act -5%, ELG1 genotox 2% and NPC1 prom act -1%.
Screening COc1ccc(NC2=C(c3ccc(OC)cc3)C(=O)c3ccccc32)cc1 returned FLuc modulator -2%, Rab9 prom act 12%, ELG1 genotox 5%, Luc counter -4%, NPC1 prom act 6% and SMN2 splice up -4%[1.84 µM].
`Clc1ccccc1C(Nc1cnccn1)Nc1cnccn1` gave Luc counter 1%[7.66 µM] and SMN2 splice up -7%[9.22 µM].
`COc1ccc(OCCN2C(=O)c3ccccc3C2=O)c([N+](=O)[O-])c1` gave FLuc modulator 27µM*, Rab9 prom act inconclusive, ELG1 genotox inconclusive and NPC1 prom act 28%.
CC(=O)N1CCc2cc(Br)cc(S(=O)(=O)NCCc3ccc(Cl)cc3)c21 was read as FLuc modulator 4% and SMN2 splice up 12%.
Screening Cc1ccc(C(=O)Oc2ccc(N3C(=O)CCC3=O)c(C)c2)cc1 returned FLuc modulator 2.7µM*, Rab9 prom act -14%, ELG1 genotox 7%, Luc counter -1%, NPC1 prom act -4% and SMN2 splice up 7%.
For COc1ccc(N=c2oc3ccc(OC)cc3cc2-c2nc3ccccc3[nH]2)cc1 the results were FLuc modulator inconclusive, Luc counter -6% and SMN2 splice up inconclusive.
Cc1nc2ccccn2c1C(=O)/C=C/c1ccc(F)cc1 was read as FLuc modulator 3µM*, Rab9 prom act inconclusive, ELG1 genotox 6%, Luc counter -4%, NPC1 prom act 2.8µM* and SMN2 splice up -39%.
CSc1nc2sc3c(c2c(=O)n1Cc1ccccc1)CCC(C(C)(C)C)C3 (centres undefined) was read as FLuc modulator inconclusive and SMN2 splice up -1%.
For CCCCCCCCCCCCCCCCOCC(COP(=O)([O-])OCC[N+](C)(C)C)OC (centres undefined) the results were Luc counter -2% and SMN2 splice up inconclusive.
Screening Cc1ccc(/C=C/C(=O)Nc2ccc(Oc3ccccc3)cc2)o1 returned FLuc modulator 6µM*, Rab9 prom act 1%, ELG1 genotox 9%, Luc counter 0%, NPC1 prom act -5% and SMN2 splice up -47%.
For Cc1cccc(N2CCN(C(=O)C3CCCN(S(=O)(=O)c4ccc5c(c4)oc(=O)n5C)C3)CC2)c1C (centres undefined) the results were FLuc modulator -8% and SMN2 splice up -42%.
O=C(O)c1ccccc1C(=O)Nc1ccc(Oc2cccc3ccccc23)cc1 was read as FLuc modulator 24µM*, Rab9 prom act -2%, ELG1 genotox -10%, Luc counter 2%, NPC1 prom act -3% and SMN2 splice up -8%.
`Clc1ccc(OCc2nc(-c3ccncc3)no2)c(Br)c1` gave FLuc modulator 2.1µM*, Rab9 prom act 0.71µM*, ELG1 genotox inconclusive, Luc counter 5%, NPC1 prom act 1.3µM* and SMN2 splice up 3.2µM*.
For CCOc1ccc(C(=O)N2CCC(c3nnc(-c4ccccc4OC)o3)CC2)cc1 the results were FLuc modulator -9% and SMN2 splice up -12%.
For O=C(NN=C1CCCCCC1)c1cn(-c2ccccc2)nc1-c1ccccc1 the results were FLuc modulator 15µM*, Rab9 prom act 1%, ELG1 genotox 0%, Luc counter 1%, NPC1 prom act -3% and SMN2 splice up -29%.
For COc1ccc(NC(=O)Nc2ccccc2C(N)=O)cc1 the results were FLuc modulator 5.4µM*, Rab9 prom act 1%, ELG1 genotox 7%, Luc counter 8.9µM*, NPC1 prom act -6% and SMN2 splice up 10%.
O=C1COc2cc(S(=O)(=O)CCC(=O)N3CCN(c4ccccc4)CC3)c(Cl)cc2N1 was read as FLuc modulator -7%.
Screening COc1cccc([C@@H]2Oc3ccc(OC)cc3C[C@H]2O)c1 returned Luc counter 2% and SMN2 splice up 17%.
CCCn1c(-c2ccc(F)cc2)nc2c(NCCCN(CCO)CCO)nc(C)nc21 was read as Luc counter -4% and SMN2 splice up 7%.
Screening CCc1ccc(OCc2nc(-c3ccccn3)no2)c(Br)c1 returned FLuc modulator 0.54µM*, Rab9 prom act 0.4µM*, ELG1 genotox inconclusive, Luc counter -17%, NPC1 prom act 0.32µM* and SMN2 splice up 0.5µM*.
For O=C(c1ccccc1)n1ccc(-c2cccs2)n1 the results were FLuc modulator 6µM*, Rab9 prom act -1%, ELG1 genotox 0% and NPC1 prom act 12%.
Screening Cc1cc(C)cc(NC(=O)c2ccc(S(=O)(=O)C(F)F)cc2)c1 returned FLuc modulator 13µM*, Rab9 prom act 2%, ELG1 genotox 2%, Luc counter 3%, NPC1 prom act 2% and SMN2 splice up 19%.
`CC(C)(C)n1cnc2cc(NCc3ccc(Br)cc3)ccc21` gave FLuc modulator 6.7µM*, Rab9 prom act 2µM*, ELG1 genotox inconclusive and NPC1 prom act 3.5µM*.
Screening O=C(N1CCOCC1)N1CCN(c2nc(-c3ccc(F)cc3)cs2)CC1 returned FLuc modulator 11µM*, Rab9 prom act 1%, ELG1 genotox -2%, Luc counter -2%, NPC1 prom act 0% and SMN2 splice up 0%.
Screening CC(=O)Nc1ccc2nc(-c3ccccn3)[nH]c2c1 returned FLuc modulator 19µM*, Rab9 prom act 2.8µM*, ELG1 genotox inconclusive, Luc counter 11µM*, NPC1 prom act 3.5µM* and SMN2 splice up 11µM*.
For Cn1c(SCC(=O)c2ccc(F)cc2)nnc1-c1ccccc1Br the results were FLuc modulator inconclusive and SMN2 splice up -7%.
Screening COc1cc(/C=N/Nc2ccccn2)cc(OC)c1O returned FLuc modulator 12µM*, Rab9 prom act 4%, ELG1 genotox -9%, Luc counter -7%, NPC1 prom act -6% and SMN2 splice up 19%.
`Cc1nn2c(=O)cc(COC(=O)c3ccccc3NC(=O)C(C)C)nc2s1` gave FLuc modulator -1%.
`O=C(Nc1ccccc1)N1CCC2(CC1)CCN(S(=O)(=O)c1ccccc1)CC2` gave Luc counter -2% and SMN2 splice up -7%.
